According to publication PMC5540273 (PLoS ONE, 2017):

Experiments:
Details in all cases: concentration: 1 μM, replicates: in singlicate; n = 1
PIKFYVE = test system: PIKFYVE
PIM1 = test system: PIM1
PIM2 = test system: PIM2
PIM3 = test system: PIM3
PIP5K1A = test system: PIP5K1A
PIP5K1C = test system: PIP5K1C
PIP5K2B = test system: PIP5K2B
PIP5K2C = test system: T1, PIP5K2C
T1 construct: gene PIP4K2C

PKAC-alpha = test system: T2, PKAC-alpha
T2 construct: gene PRKACA

PKAC-beta = test system: T3, PKAC-beta
T3 construct: gene PRKACB
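Note: KINOMEscan kinase panel screen.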

Structure (SMILES)	%Inh (PIKFYVE)	%Inh (PIM1)	%Inh (PIM2)	%Inh (PIM3)	%Inh (PIP5K1A)	%Inh (PIP5K1C)	%Inh (PIP5K2B)	%Inh (PIP5K2C)	%Inh (PKAC-alpha)	%Inh (PKAC-beta)
CN1c2ccc(CNc3ccc(F)cc3)cc2-c2c(cnn2C)S1(=O)=O	17%	0%	14%	5%	5%	23%	0%	24%	5%	0%
O=C(NCCCN1CCOCC1)c1cccc(Nc2nccc(Nc3ccc(Oc4ccccc4)cc3)n2)c1 [GW663929]	37%	22%	0%	4%	18%	0%	0%	83%	4%	0%
COC(=O)Nc1nc2cc(Oc3ccc(NC(=O)Nc4cc(F)ccc4F)cc3)ccc2[nH]1.Cl [GW701424]	31%	13%	0%	2%	41%	9%	14%	40%	0%	0%
Cc1nnc(-c2ccc3ncc(-c4ccc(S(C)=O)cc4)n3c2)o1 (stereo not shown)	0%	0%	2%	0%	2%	0%	39%	0%	2%	8%
COc1cc(Nc2nccc(N3CCC(NC(=O)c4cccc(NC(C)=O)c4)C3)n2)cc(OC)c1OC (stereo not shown) [GSK1379754]	0%	0%	0%	0%	0%	45%	18%	92.4%	3%	11%
O=c1cc(N2CCOCC2)nc2n(Cc3cccc(F)c3)ccn12 [GSK2297430]	0%	11%	0%	0%	0%	21%	21%	0%	12%	12%
Cc1ccc(C(=O)NCC(N)=O)cc1-n1c(C)cc(OCc2ccc(F)cc2F)c(Br)c1=O	20%	23%	19%	17%	14%	46%	0%	31%	7%	0%
NS(=O)(=O)CCc1cccc(Nc2nccc(-c3c(-c4cccc(NC(=O)c5c(F)cccc5F)c4)nn4ccccc34)n2)c1 [GSK336735]	0%	0%	0%	0%	0%	36%	0%	17%	38%	37%
O=C(NCCNc1ccnc(Nc2ccc(F)cc2)n1)c1cc2ccccc2s1 [GSK1379874]	0%	0%	0%	0%	0%	0%	8%	42%	0%	0%
CC(C)Oc1ccc2c(-c3ccnc(Nc4ccc(N5CCN(C)CC5)cc4)n3)cnn2n1 [GW696155]	92.8%	37%	0%	42%	14%	47%	73%	87%	3%	0%
Cc1c2ccc(N(C)c3ccnc(Nc4cccc(S(N)(=O)=O)c4)n3)cc2nn1Cc1ccccc1.Cl.Cl [GW787226]	0%	0%	0%	0%	0%	0%	0%	0%	17%	4%
[2H]C([2H])(c1cccc(C(F)(F)F)c1C)n1ccn2c(=O)nc(N3CCOCC3)cc12 [GSK2336394]	0%	0%	0%	0%	0%	31%	4%	0%	0%	12%
Cc1c(Cn2c(C)nn3c(=O)cc(N4CCOC(C)C4)nc23)cccc1C(F)(F)F (stereo not shown) [GSK2344444]	46%	11%	0%	0%	0%	0%	0%	0%	4%	17%
O=C(NCCNc1ccnc(Nc2ccc(F)cc2)n1)Nc1ccccc1F [GSK1379880]	0%	0%	0%	0%	0%	24%	0%	38%	8%	0%
COCCNC(=O)c1ccc(-c2cc(C(=O)NC3CC3)cc(F)c2C)cc1 [GW868318]	43%	15%	3%	29%	1%	0%	0%	0%	9%	37%
C[C@@H](Oc1cc(-n2cnc3ccc(NC(=O)NC(C)(C)C)cc32)sc1C(N)=O)c1ccccc1Cl [GSK346294]	37%	17%	0%	0%	35%	48%	10%	42%	4%	0%
